# Data from PubChem BioAssay AID1721 (National Center for Advancing Translational Sciences (NCATS), 2009).
# Out of some 290,000 compounds screened, about 1,100 (0.38%) were called active. Entries that show only a call come without a potency. Only a selection was taken, and actives are over-represented in it overall. Values without a mark were called inactive. Calls come from the whole dose curve; as a rule, active = well fitted inhibition curve with a large enough effect; inconclusive = small, poorly fitted or top-dose-only effect, or another doubt; inactive = no such curve, though single readings can be large or run the other way.
# Target: Pyruvate kinase (Leishmania mexicana) (UniProt Q27686)
# Assay: qHTS Assay for Inhibitors of Leishmania Mexicana Pyruvate Kinase (LmPK)
# Details: purified LmPK, Kinase-Glo ATP luminescence, 1 h; series mostly up to 57.5 µM
# Text: NIH Chemical Genomics Center [NCGC] Malcolm Walkinshaw, Hugh Morgan, Linda Gilmore University of Edinburgh, UK MLPCN Grant: 1 R03 MH085697-01 NCGC Assay Overview: Pyruvate kinase (L. Mexicana) (LmPK) enzyme was supplied as a highly purified (>95% pure) sulphate-free preparation from University of Edinburgh, UK and assayed for its ability to generate ATP from ADP using phosphoenolpyruvate (PEP) as a substrate. ATP generation was detected in a coupled reaction by luciferase-mediated luminescence, an ATP-dependent process. […] The enzyme was assayed at an intermediate level of activity to screen for both inhibitors and activators.
# NCGC Assay Protocol Summary: Three uL of enzyme mix (kept on ice) in assay buffer (50 mM Imidazole pH7.2, 50 mM KCl, 7 mM MgCl2, 0.01% Tween 20, 0.05% BSA) containing PEP (0.5 mM final concentration) and LmPK (0.1 nM final concentration) was dispensed into white solid bottom 1,536 well microtiter plates. 23 nL of compound were delivered by a pin tool and 1 uL of ADP mix in assay buffer (r.t; 0.1 mM final ADP concentration) was added. Plates were incubated at room temperature for 1 hour. Two uL of detection mix (Kinase-Glo, Promega; at 4 degree Celsius protected from light) was added and luminescence read by a ViewLux (Perkin Elmer) at 1 second exposure/plate. Data were normalized to the uninhibited and AC100 inhibition (no enzyme). To monitor activation, the first column contained a five-fold concentration of LmPK (0.5 nM).
# Potency is the fitted concentration of half-maximal effect.
# Chain of Pyruvate kinase (Leishmania mexicana) (Q27686 whole entry, looked up): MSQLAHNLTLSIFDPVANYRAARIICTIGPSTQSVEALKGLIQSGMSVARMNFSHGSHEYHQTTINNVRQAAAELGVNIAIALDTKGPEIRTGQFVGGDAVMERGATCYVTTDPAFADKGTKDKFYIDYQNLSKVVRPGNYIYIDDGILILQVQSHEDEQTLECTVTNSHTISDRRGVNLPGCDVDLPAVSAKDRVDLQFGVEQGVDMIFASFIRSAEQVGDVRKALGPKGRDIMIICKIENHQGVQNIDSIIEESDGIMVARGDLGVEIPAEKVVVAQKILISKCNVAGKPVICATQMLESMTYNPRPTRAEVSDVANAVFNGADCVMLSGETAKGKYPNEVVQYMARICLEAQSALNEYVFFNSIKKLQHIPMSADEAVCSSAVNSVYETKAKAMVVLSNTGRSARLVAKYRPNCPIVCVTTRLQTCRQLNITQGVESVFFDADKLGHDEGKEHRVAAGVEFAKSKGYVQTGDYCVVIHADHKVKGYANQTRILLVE
Structure (SMILES),Potency,"activity change, negative = inhibition"
CC(C)CC(=O)NC(=S)NNC(=O)c1cccc([N+](=O)[O-])c1,inactive,–
Nc1ncc(-c2cc3ccccc3oc2=O)s1,11.2 µM (active),–
OC(c1nc2ccccc2[nH]1)C(O)C(O)C(O)c1nc2ccccc2[nH]1 (centres undefined),inactive,–
C=CCN1c2ccccc2[C@]23C[C@@H](C(=O)OC)N(S(=O)(=O)c4ccc([N+](=O)[O-])cc4)C2=NC(C(=O)OC)=C(C(=O)OC)[C@H]13,–,-3.12% [at 11.5 µM]
COc1cccc(/C=C2\C=C(c3ccc(C)cc3)OC2=O)c1OC(C)=O,inactive,–
COCCCNC(=S)NC(=O)c1ccc([N+](=O)[O-])cc1,inactive,–
CCn1c(CSCc2c(Cl)cccc2Cl)n[nH]c1=S,15.8 µM (active),–
COc1ccc(NS(=O)(=O)c2ccc3oc(SCC(N)=O)nc3c2)cc1,inactive,–
CN(Cc1nc2ccccc2s1)C(=O)c1ccc(F)cc1,inactive,–
CC(C)OC(=O)c1ccc(COc2ccc3ccc(=O)oc3c2)o1,inactive,–
COc1cccc(NC(=O)[C@H](Cc2c[nH]c3ccccc23)NC(=O)[C@@H]2Cc3ccccc3CN2)c1,inactive,–
COc1ccc(C2=Nc3cc(C)ccc3OC2)cc1,11.2 µM (active),–
NNC(=O)CNC(c1ccccc1)c1cc(Cl)ccc1NC(=O)c1ccccc1 (centres undefined),inactive,–
CC(=O)Nc1ccc(NC(=O)c2ccc3c(c2)C(=O)N(c2ccccc2C)C3=O)cc1,inactive,–
CCOC(=O)C(C)n1cnc2c(nnn2-c2ccc(F)cc2)c1=O (centres undefined),inactive,–
COc1ccc(OC)c(-n2c(=S)[nH]c3cc(C(=O)N4CCCCC4)ccc3c2=O)c1,inactive,–
Oc1ccc(N=Nc2nccs2)c(O)c1,25.1 µM (active),–
O=C(c1ccc(F)cc1)n1cc(C(=S)N2CCOCC2)c2ccccc21,inactive,–
Clc1ccc(-c2cc(-c3ccccn3)on2)c(Cl)c1,15.8 µM (active),–
CCOc1ccc(N(CC(=O)Nc2cccc(OC)c2)S(C)(=O)=O)cc1,inactive,–
CC(=O)C1=C(C)NC(=O)NC1c1ccc2c(c1)OCO2 (centres undefined),inactive,–
O=C(/C=C/NCc1ccc(F)cc1)c1ccccc1,inactive,–
O=C1CSC(=S)N1/N=C/c1ccc(O)c([N+](=O)[O-])c1,25.1 µM (active),–
COc1ccc(OCCC(=O)c2ccc(OC)cc2)cc1,inactive,–
Cc1ccc(-c2nc3ccccc3[nH]2)cc1N,15.8 µM (active),–
COC(=O)C1=C(C(=O)OC)[C@@H]2N(C)c3ccccc3[C@@]23C[C@@H](C(=O)OC)N(S(=O)(=O)c2ccc(Br)cc2)C3=N1,–,-0.27% [at 11.5 µM]

Structure (SMILES),Potency,"activity change, negative = inhibition"
O=C(NCc1cccnc1)c1cccc(-c2cc3ccccc3oc2=O)c1,inactive,–
CCOC(=O)c1c(S(=O)(=O)Nc2cccc(Cl)c2)c(C)n(C)c1C,inactive,–
O=C(c1cc(-c2ccc(O)cc2)on1)N1CCOCC1,inactive,–
Clc1ccc(-c2ncc3ccccn23)c(Cl)c1,inactive,–
Cn1cc([N+](=O)[O-])c(C(=O)Nc2ccc3c(c2)OCCO3)n1,14.1 µM (active),–
Cc1cnc(NC(=O)CSc2c(Cl)cccc2Cl)s1,inactive,–
COC(=O)C(C(=O)OC)C1c2ccccc2C=C(C2CC2)N1C(=O)OC (centres undefined),–,-6.03% [at 11.5 µM]
Cc1ccc(C(=O)O/N=C(\N)c2ccccn2)cc1Cl,inactive,–
N/C(=N\OC(=O)Cc1ccc([N+](=O)[O-])cc1)c1ccccn1,inactive,–
COc1ccc(Sc2nc(-c3ccccc3)ncc2OC)cc1,inactive,–
Cc1cc(-c2n[nH]c(=S)n2-c2ccc(C)c(C)c2)no1,inactive,–
CC1(C(=O)O)CCC(C(=O)Nc2ccc(Cl)c(Cl)c2)C1(C)C (centres undefined),inactive,–
O=C(Nc1cccc([N+](=O)[O-])c1)c1ccc2c(c1)OCO2,inactive,–
O=C(CN(CC1CCCO1)C(=O)CNS(=O)(=O)c1ccc(Cl)cc1)NCc1ccccc1 (centres undefined),inactive,–
COc1ccc(CCN2CC(C(=O)NCCN3CCNC3=O)CCC2=O)cc1 (centres undefined),inactive,–
O=C(NCc1ccccc1)C1CCN(C(=O)Cc2ccccc2)CC1,inactive,–
N/C(=N\OC(=O)c1ccc([N+](=O)[O-])cc1)c1ccccn1,5.01 µM (active),–
CC(C)(C)c1ccc(Cn2nnc3c(=O)[nH]c(C4CCCN(C(=O)c5ccco5)C4)nc32)cc1 (centres undefined),inactive,–
CN1CCN(C(=O)C(=O)c2cn(CC(=O)N3CCCC3)c3ccccc23)CC1,inactive,–
CC(C)[C@H](NC(=O)N1CCn2c1nc1ccccc12)C(=O)NCc1ccc2c(c1)OCO2,inactive,–
Cc1cccc(/C(N)=N/OC(=O)c2ccccc2Cl)c1,11.2 µM (active),–
COc1ccc(-c2cn3ccc(C)cc3n2)cc1,8.91 µM (active),–
CCOc1ccc(N/C=C/C(=O)c2ccccc2)cc1,inactive,–
Cc1cc(S(=O)(=O)N2CCOCC2)ccc1OCC(=O)Nc1cccc(C(F)(F)F)c1,inactive,–
COc1cc(SC)ccc1C(=O)Nc1nc(C)cs1,10 µM (active),–
Cc1ccc(OCc2n[nH]c(=S)n2-c2ccc(C)cc2)cc1,inactive,–

Structure (SMILES),Potency,"activity change, negative = inhibition"
S=c1[nH]nc(-c2cc(-c3ccccc3)n[nH]2)n1/N=C/c1c2ccccc2cc2ccccc12,inactive,–
COc1ccc(OCC(=O)Nc2ccc(NC(=O)c3ccco3)c(C)c2)cc1,inactive,–
CCn1cc(C(=O)N[C@@H](C)C(=O)NCCO)c(=O)c2cc3c(cc21)OCO3,inactive,–
CCn1c(SCC(=O)NC2CC2)nnc1-c1ccccc1OC,inactive,–
Cc1ccc(-n2c(-c3ccc(Cl)cc3)n[nH]c2=S)cc1,14.1 µM (active),–
CC(=O)N(C1=C(Cl)C(=O)c2ccccc2C1=O)c1ccc(C(=O)O)cc1,4.47 µM (active),–
CC1(C(=O)NNC(=S)NCC2CCCO2)CC1(Cl)Cl (centres undefined),inactive,–
CC(=O)c1c(-c2ccccc2)c2ccccc2[nH]c1=O,inactive,–
COc1ccc(-n2ncc3c2CC(C)(C)CC3NC(=O)CCc2c(C)noc2C)cc1 (centres undefined),inactive,–
COc1ccc(C(=O)O/N=C(\N)c2ccccn2)cc1[N+](=O)[O-],inactive,–
C=CCn1c(C)cc(C2=NNC(=NCC)SC2)c1C,14.1 µM (active),–
c1c2c(cc3sc(N4CCCCC4)nc13)OCCO2,6.31 µM (active),–
COc1cc(CO)ccc1OCC(=O)Nc1cccc2ccccc12,inactive,–
O=C1CSC(c2ccccc2)N1c1nc(-c2ccc(Cl)cc2Cl)cs1 (centres undefined),inactive,–
Cc1nc2ccc(C(=O)N/N=C/c3ccc(O)cc3)cc2[nH]1,inactive,–
Cc1ccnc(NC(=O)c2ccoc2C)c1,11.2 µM (active),–
COc1ccccc1C(=O)NC(=S)Nc1ccccc1N1CCCCC1,inactive,–
O=C(NCCCNC(=O)c1ccccc1Cl)c1cnccn1,inactive,–
N#C/C(=C\C1=C(N2CCOCC2)C(=C\c2ccccc2)/CC1)C(=O)Nc1ccccc1F,inactive,–
c1ccc(Cc2ccc(OCCn3ccnc3)cc2)cc1,inactive,–
CC1CC(C)CN(c2ccc(S(=O)(=O)N3CCOCC3)cc2)C1 (centres undefined),inactive,–
Cc1ccc(-c2nc3ccccc3[nH]2)cc1NC(=O)c1sc2ccccc2c1Cl,inactive,–
CC(C)N(C(=O)c1ccc(-c2ccccc2F)cc1)C(C)C,inactive,–
CCCCc1nc2cc(C(=O)N3CCCCC3CCO)ccc2o1 (centres undefined),inactive,–
Cc1ccc(/C=N/NC(=O)c2cc3ccccc3cc2O)o1,inactive,–
O=C(CCS(=O)(=O)c1ccccc1)NC1CCCC1,inactive,–

Structure (SMILES),Potency,"activity change, negative = inhibition"
COc1cc(OC)cc(C(=O)OCC(=O)Nc2ccc(F)cc2F)c1,inactive,–
CC(C(=O)Nc1ccc(O)c(C(=O)O)c1)N1C(=O)/C(=C/c2cccs2)SC1=S (centres undefined),inactive,–
CCOc1ccc(NC(=O)COc2ccc(S(=O)(=O)N3CCCC3)cc2)cc1,inactive,–
O=C(Nc1ccc(Cl)cn1)c1ccc2c(c1)OCCO2,28.2 µM (active),–
O=c1c2ccccc2nc(-c2ccco2)n1-c1ccc(Br)cn1,inactive,–
COCCn1cnc2c1c(=O)n(Cc1ccc(Br)cc1)c(=O)n2Cc1ccccc1,inactive,–
CCOc1cccc(/C=N/N2C(=O)CSC2=S)c1O,inactive,–
COc1cccc(CCNC(=O)c2cccc(NC(=O)C3=C(C)OCCS3)c2)c1,inactive,–
Oc1ccc2ccccc2c1N=Nc1nccs1,inactive,–
COC(=O)c1c(NC(=O)COC(=O)[C@@H](NS(=O)(=O)c2ccccc2)C(C)C)sc2c1CCC2,inactive,–
COc1cccc(C(=O)c2cc3ccc(O)cc3oc2=O)c1,14.1 µM (active),–
Cc1cccc(N=C2NN=C(c3c[nH]c4ccccc34)CS2)c1,inactive,–
CCn1c(-c2ccncc2)n[nH]c1=S,inactive,–
O=C(NC1CCN(C(=S)Nc2ccc(Cl)cc2)CC1)C1CCCCC1,inactive,–
O=C(O)CCCCc1nc2ccccc2s1,inactive,–
COc1ccc(C(=O)NC2CC(C)(C)NC(C)(C)C2)cc1OC,inactive,–
COc1ccc2cc(S(=O)(=O)Nc3ccccn3)ccc2c1,inactive,–
COc1ccccc1C(=O)Nc1ccc(NC(=O)c2ccco2)c(C)c1,15.8 µM (active),–
O=C(CN1CCCCCC1)Nc1c(Cl)cc(Cl)cc1Cl,inactive,–
O=C(CCc1ccccc1)Nc1ncc([N+](=O)[O-])s1,inactive,–
COc1cccc(-c2nc3cc(C)ccc3o2)c1,14.1 µM (active),–
CCCCNC(=O)N(O)C1N(/N=C/c2ccccc2O)C(=S)SC1(C)C (centres undefined),inactive,–
Cc1ccc(N(C(=O)C(F)(F)F)C(C(=O)NC2CCCCC2)c2ccncc2)cc1C (centres undefined),inactive,–
CCn1c(CNS(=O)(=O)c2ccc(Cl)cc2)n[nH]c1=S,inactive,–
COc1ccc(C(=O)C[n+]2ccc(C)cc2)cc1,inactive,–
CCCCCCCC1=Cc2ccc(F)cc2C(C(C(=O)OC)C(=O)OC)N1C(=O)OC (centres undefined),–,-1.7% [at 11.5 µM]
